In PubChem BioAssay (NCI):
Compounds without any hit were thinned out: in the full panel of roughly 79,000, 15% have a hit. The source made the active and inactive calls. Rule as the data show it: active = growth inhibition above about 70%; inactive = the rest.

Columns and labels:
[1] = NCI Yeast Anticancer Drug Screen. Data for the rad50 strain (AID 155);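 also: 0% = growth of vehicle-only cultures of the same strain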; conditions: S. cerevisiae rad50 strain growth inhibition; at 50.0 µM; stronger effect = higher value
In short: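 DNA repair mutant yeast, compound exposure, growth read-out; inhibition is taken relative to vehicle.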

[2] = NCI Yeast Anticancer Drug Screen. Data for the mec2-1 strain (AID 157); conditions: S. cerevisiae mec2-1 strain, at 50.0 µM, stronger effect = higher value
In short: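 Compounds were applied to mec2-1 yeast cells. Their growth was then compared with that of vehicle-treated cultures to give growth inhibition.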

[3] = NCI Yeast Anticancer Drug Screen. Data for the sgs1 mgt1 strain (AID 161);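 also: 0% = growth of cultures given vehicle only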; conditions: S. cerevisiae sgs1 mgt1 strain, at 50.0 µM, stronger effect = higher value
In short: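 Growth of a repair-deficient yeast mutant was monitored after compound treatment and expressed as inhibition relative to vehicle-treated cultures.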

[4] = NCI Yeast Anticancer Drug Screen. Data for the cln2 rad14 strain (AID 165);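 also: 0% = growth equal to vehicle treated cultures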; conditions: S. cerevisiae cln2 rad14 strain, at 50.0 µM, stronger effect = higher value
In short: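 Strain: cln2 rad14 yeast, altered in cell cycle control and DNA damage repair. Read-out: growth inhibition vs vehicle.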

[5] = NCI Yeast Anticancer Drug Screen. Data for the bub3 strain (AID 167); conditions: S. cerevisiae bub3 mutant strain, at 50.0 µM, stronger effect = higher value
In short: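 In this screen, a yeast mutant lacking normal mitotic checkpoint function is challenged with compound. Relative growth versus vehicle gives the inhibition value.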

[6] = NCI Yeast Anticancer Drug Screen. Data for the mlh1 rad18 strain (AID 175); conditions: S. cerevisiae mlh1 rad18 strain growth inhibition; at 50.0 µM; stronger effect = higher value
In short: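 A repair-deficient yeast strain is exposed to test compound, and growth is scored relative to vehicle-treated controls.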

Measured: growth inhibition

O=C1OC(C2OC(=O)C(=O)C2C(=O)c2ccccc2Cl)C(C(=O)c2ccccc2Cl)C1=O (configuration not stated)
inactive: [1] 58.4% | [2] 23.9% | [3] 49.5% | [4] 19.1% | [5] 7.15% | [6] 53.5%

O=C(CCC(O)(C(=O)c1ccccc1)c1ccccc1)c1ccccc1 (configuration not stated)
inactive: [1] 9.25% | [2] 9.5% | [3] -0.1% | [4] 6.35% | [5] 0.4% | [6] 26.4%

CC(NC(=O)C1CCCN1C(=O)OCc1ccccc1)C(=O)O (configuration not stated)
inactive: [1] -7.7% | [2] 31.1% | [3] -10.5% | [4] 2.1% | [5] -13.2% | [6] -19.6%

Cc1cc(=O)[nH]c2c(C)cccc12
inactive: [1] 4% | [2] 28.2% | [3] 11.8% | [4] -4.5% | [5] -0.4% | [6] 16.6%

S=c1nc[nH]c2nc(Cl)[nH]c12
inactive: [1] -5.45% | [2] -18.6% | [3] -21.6% | [4] -0.25% | [5] -26.6% | [6] 4%

O=C(O)CC(/C=C\C(=O)C(=O)O)=C\O
inactive: [1] -6.6% | [2] -6.4% | [3] -11.6% | [4] 3.6% | [5] 4.15% | [6] -10.2%

OCC1OC(OC2CC3C(OC4OC(CO)C(O)C(O)C4O)CC(O)CC3OC2c2ccc(O)cc2)C(O)C(O)C1O (configuration not stated)
inactive: [1] 18.1% | [2] 16.2% | [3] 21% | [4] 14.5% | [5] 11.8% | [6] 16.1%

O=C(NN=C1CCCCC1)NN=C1CCCCC1
inactive: [1] -40.2% | [2] -10.8% | [3] -29.2% | [4] -2.4% | [5] -6.55% | [6] -0.4%

CC1(C)CN(CCO)C(C)(C)CN1
inactive: [1] 30.6% | [2] 16.3% | [3] 14.9% | [4] 15.8% | [5] -19.8% | [6] 2.5%

O=C1C=C(Nc2ccc(Cl)cc2C(=O)c2ccccc2)c2ccccc2C1=O
inactive: [1] 3% | [2] -11.7% | [3] -6.9% | [4] 22.2% | [5] -6.55% | [6] -2.9%

CN1CCC(CC(O)(c2ccccc2)C2CCCCC2)C1 (configuration not stated)
inactive: [1] -5.9% | [2] -14.1% | [3] -2.3% | [4] -24.4% | [5] 4.2% | [6] -20.9%

O=C(NP(=O)(O)NC(Cc1ccccc1)C(=O)O)OCc1ccccc1 (configuration not stated)
inactive: [1] -7.45% | [2] -6.65% | [3] 4.1% | [4] -18.9% | [5] 1.8% | [6] -12.2%

COc1cc(C2=N/C(=C\c3cc(Br)cc(Br)c3O)C(=O)O2)cc(OC)c1OC
active: [1] 83.2% | [2] 94.5% | [3] 88.2% | [4] 98.7% | [5] 98.5% | [6] 92.3%

O=c1[nH]cnc2c1CNC2
inactive: [1] 9.5% | [2] -2.5% | [3] -10.4% | [4] -65.8% | [5] -18.4% | [6] 1.6%

COc1ccc([N+](=O)[O-])c(C#N)c1
inactive: [1] 5.95% | [2] -2.2% | [3] 3.35% | [4] -9.75% | [5] -9.4% | [6] -46.6%

C[N+](C)(C)CC(=O)N/N=C(/Cc1nc2c3c(ccc2[nH]c1=O)C(=O)c1ccccc1C3=O)C(=O)Nc1ccc(Cl)c(Cl)c1
inactive: [1] 1.05% | [2] -6.8% | [3] -7.8% | [4] 18.8% | [5] 7.5% | [6] 30.9%

O=C(Nc1nc(C23CC4CC(CC(C4)C2)C3)cs1)c1cc2cc([N+](=O)[O-])ccc2oc1=O
inactive: [1] -12.7% | [2] -31.5% | [3] -14.8% | [4] -34.7% | [5] -15.2% | [6] -10.8%

COc1cc(/C=C(/C#N)C(N)=O)cc(OC)c1OC
inactive: [1] 15.6% | [2] 10.6% | [3] 18.9% | [4] 12.3% | [5] 11.1% | [6] 14.8%

CCCC1([N+](=O)[O-])CCC(C)(O)C(C(C)=O)C1 (configuration not stated)
inactive: [1] -4.3% | [2] -3.8% | [3] 0.9% | [4] -3.35% | [5] -4.8% | [6] 17.4%

COc1ccc2nc(C)cc(N=[N+]=[N-])c2c1
inactive: [1] -34.6% | [2] 1.45% | [3] -16.5% | [4] -46.5% | [5] 8.55% | [6] 10.6%

CCOC(=O)c1[nH]c(CC(=O)O)c(C(=O)OC)c1C
inactive: [1] 8.25% | [2] 14.8% | [3] 19.1% | [4] -3.5% | [5] 26.5% | [6] 7.3%

CCOC(=O)CCN1C(=O)C(=O)N(c2ccc(OC)cc2)C1=S
inactive: [1] -7% | [2] -6.6% | [3] 3.75% | [4] -57.1% | [5] 5% | [6] -5.6%

Cc1ccc(S(=O)(=O)N/N=C2\CC[C@H]3[C@@H]4CC=C5C[C@@H](O)CC[C@]5(C)[C@H]4CC[C@]23C)cc1
active: [1] 95.3% | [2] 95.3% | [3] 76.3% | [4] 97% | [5] 90.6% | [6] 96%

O=C(O)CCS(=O)(=O)CCC(=O)O
inactive: [1] -8.4% | [2] 0.8% | [3] -21.4% | [4] -30% | [5] 8.6% | [6] 22.8%

Nc1cccc(C(=O)Nc2ccc3c(O)cc(S(=O)(=O)O)cc3c2)c1
inactive: [1] 15.2% | [2] -3.1% | [3] 11.9% | [4] -30.4% | [5] -12.4% | [6] 7.05%

CSCCC(N)=O
inactive: [1] -10.2% | [2] -6.95% | [3] 9.8% | [4] 0.05% | [5] -16.8% | [6] 2.9%

O=c1[nH]c(=S)c2[nH]c(=O)n(-c3ccccc3)c2[nH]1
inactive: [1] -15.3% | [2] -7.5% | [3] -59.1% | [4] -26.7% | [5] -9.9% | [6] -14.7%

CC(CCC(=O)O)(CCC(=O)O)C(=O)O
inactive: [1] 4.2% | [2] 3.85% | [3] -0.8% | [4] -15.6% | [5] 3.7% | [6] -1.9%

CCOC1=C(C#N)C(=O)NC2OC(CO)C(O)C2O1 (configuration not stated)
inactive: [1] 11.4% | [2] 5.45% | [3] 11.6% | [4] -8.95% | [5] 17.9% | [6] 15.8%

COc1ccc2nc(N(C)C)cc(N(C)C)c2c1
inactive: [1] -10.6% | [2] 5.6% | [3] -2.4% | [4] -34.8% | [5] 4.6% | [6] -5%

O=C(NC(=S)Nc1ccc(S(=O)(=O)c2ccc(NC(=S)NC(=O)c3ccccc3)cc2)cc1)c1ccccc1
inactive: [1] -28.5% | [2] -32.6% | [3] -7.8% | [4] 8.75% | [5] -32.1% | [6] -12.6%

CCN(CC)C(=O)C(C)=O
inactive: [1] 8.55% | [2] 1.6% | [3] -12.4% | [4] 12.9% | [5] 1.2% | [6] 12.9%

COCC1OC(OC2(COC)OC(COC)C(OC)C2OC)C(OC)C(OC)C1OC (configuration not stated)
inactive: [1] 22.1% | [2] -4.15% | [3] -9.2% | [4] -34.2% | [5] -18.1% | [6] 5.6%

O=C1Nc2ccccc2C2Cc3c([nH]c4ccccc34)CC12 (configuration not stated)
inactive: [1] 47% | [2] 20.1% | [3] 3.8% | [4] 31.1% | [5] 7.4% | [6] 20.9%

NCC(=O)NC1(C(=O)NCC(=O)O)CCCC1
inactive: [1] -2.45% | [2] -2.2% | [3] -20.9% | [4] -13.9% | [5] 6.5% | [6] 1.3%

CO/N=C1\C(O)CC2C(C)(CCC3C2(C)CCC2(C)C4CC(C)(C)CCC4(C)CCC32C)C1C (configuration not stated)
inactive: [1] 1.9% | [2] -3.8% | [3] -18.5% | [4] -14.1% | [5] -1.45% | [6] -5.85%

Cc1cccc2c1c1ccc3c(c1n2C)C(=O)C=CC3=O
inactive: [1] 5.05% | [2] -12.4% | [3] 4.6% | [4] 18.6% | [5] -11.2% | [6] -5%
